Seven molecules from the supplement of paper PMC13094657 can be followed below.

The test system of test [1] is MDA-MB-231. The test is described as follows: cell viability relative to vehicle unstimulated control (fraction); higher = more viable cells. To be noted: pre-treatment time: 18 h then 24 h IFNg/TNF.
Test [2] concerns MDA-MB-231. The test is described as follows: kynurenine production, fold change vs DMSO IFNg/TNF control; higher = more kynurenine produced (less inhibition). To be noted: pre-treatment time: 18 h then 24 h IFNg/TNF. In short, it runs like this: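 Fold change over cytokine-stimulated vehicle wells on the same plate is the measure used for kynurenine production, averaged across duplicate plates in the first screening round. MDA-MB-231 cells, seeded 24 h beforehand at 7 × 10^4/well in 96-well plates, were pre-treated 18 h with each natural product in 0.1% DMSO and stimulated 24 h at 37°C with IFNγ (1 U/ml) and TNF (6.25 ng/ml). Supernatants were read at 492 nm following trichloroacetic acid and p-dimethylaminobenzaldehyde treatment, against 0–100 μM standards.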

Each structure is given as a SMILES string. ± gives the standard deviation of the averaged measurements.
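For cell viability relative to vehicle unstimulated control in this document: viability of the cells left after supernatant collection, read with Deep Blue dye added for 4 h, as absorbance at 570 nm minus 600 nm.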

`C=C(C)C1CC=C(C)[C@@H](O)C1` (single isomer, unassigned; (-)) [(-)-carveol (mixed)] (compound dose: 10 uM): in the test with MDA-MB-231 [1], the cell viability came out at 0.985 ± 0.086. The kynurenine production with MDA-MB-231 [2] was determined as 1.02 ± 0.019.
The like results for `CC(=O)OC1CCC2(C)C(CCC3(C)C2CC=C2C4C(C)C(C)CCC4(C(=O)O)CCC23C)C1(C)C` (centres undefined) [Ursolic acid acetate] (compound dose: 10 uM) were, in that order, 1.11 ± 0.14 and 0.771 ± 0.053.
For the molecule `CC(=O)O[C@@H]1CC[C@@]2(C)[C@@H](CC[C@]3(C)[C@@H]2[C@H](O)C=C2[C@@H]4[C@@H](C)[C@H](C)CC[C@]4(C)CC[C@]23C)[C@@]1(C)C(=O)O` [3-O-Acetyl-11-hydroxy-beta-boswellic acid] (compound dose: 10 uM), the cell viability in the test with MDA-MB-231 [1] is 0.8634 ± 0.0022. Also, the kynurenine production in the test with MDA-MB-231 [2] is 0.988 ± 0.083.
The matching figures for `COC(=O)C1=CO[C@@H](O)[C@@H]2C(CO)=CC[C@H]12` [Genipin] (compound dose: 10 uM): 1 ± 0.026 and 0.76 ± 0.052.
Regarding `C/C=C(\C)C(=O)O[C@H]1[C@H](O)[C@]2(COC(C)=O)[C@@H](O)C[C@]3(C)C(=CC[C@@H]4[C@@]5(C)CC[C@H](O[C@@H]6O[C@H](C(=O)O)[C@@H](O)[C@H](O)[C@H]6O)[C@@](C)(CO)[C@@H]5CC[C@]43C)[C@@H]2CC1(C)C` [Gymnemic acid I] (compound dose: 10 uM), in the test on MDA-MB-231 [1], the cell viability came out at 1.1 ± 0.017. Moreover, in the test on MDA-MB-231 [2], the kynurenine production was 1.43 ± 0.11.
`CC1=CC[C@@H](C(C)(C)O)CC1` [(-)-α-Terpineol] (compound dose: 10 uM): the cell viability in the test on MDA-MB-231 [1] was determined as 1.07 ± 0.061. Moreover, in the test with MDA-MB-231 [2], the kynurenine production stood at 0.84 ± 0.24.
For the molecule `COc1ccc2cc3[n+](cc2c1OC)CCc1cc2c(cc1-3)OCO2` [Berberine] (compound dose: 10 uM), in the test on MDA-MB-231 [1], the cell viability stood at 0.8829 ± 0.0012. Moreover, in the test on MDA-MB-231 [2], the kynurenine production stood at 0.807 ± 0.11.
